# Results: the supplement of paper PMC8728848
# Many of the other results were omitted from the sample, so the strongest signals are more common in it than they were.
# B1: Clone646PsrP (Streptococcus pneumoniae) (protein)
# chain: MDHHHHHHHHASENLYFQGAPAINASLNIAKSETKVYTGEGVDSVYRVPIYYKLKVTNDGSKLTFTYTVTYVNPKTNDLGNISSMRPGYSIYNSGTSTQTMLTLGSDLGKPSGVKNYITDKNGRQVLSYNTSTMTTQGSGYTWGNGAQMNGFFAKKGYGLTSSWTVPITGTDTSFTFTPYAARTDRIGINYFNGGGKVVESSTTSQSLSQSKSLSVSAS
# How the values were obtained:
# Assay in all cases: glycan array binding signal (z-score within array); higher = stronger binding
# Conditions in all cases: glycan notation: IUPAC condensed, linker removed
# [1] = biological target: Fuc(a1-2)Gal(b1-3)[Fuc(a1-4)]GlcNAc(b1-2)Man(a1-3)[Fuc(a1-2)Gal(b1-3)[Fuc(a1-4)]GlcNAc(b1-2)Man(a1-3)]Man(b1-4)GlcNAc(b1-4)GlcNAc
# In short: (§1)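 Arrays were curated from the Consortium for Functional Glycomics database, 3228 in total, and kept only where the protein sequence was available. Binding is expressed as a within-array Z-score. This score was averaged across arrays of the same protein sequence at different concentrations or buffers and across linkers, and negative values can be read as non-binding.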
# [2] = biological target: Fuc(a1-2)Gal(b1-4)GlcNAc(b1-2)Man(a1-3)[Fuc(a1-2)Gal(b1-4)GlcNAc(b1-2)Man(a1-6)]Man(b1-4)GlcNAc(b1-4)[Fuc(a1-6)]GlcNAc
# In short: as §1
# [3] = biological target: Fuc(a1-2)Gal(b1-4)GlcNAc(b1-3)Gal(b1-4)GlcNAc
# In short: as §1
# [4] = biological target: Fuc(a1-2)Gal(b1-4)GlcNAc(b1-6)GalNAc
# In short: as §1
# [5] = biological target: Fuc(a1-2)Gal(b1-4)[Fuc(a1-3)]GlcNAc
# In short: as §1
# [6] = biological target: Fuc(a1-2)[Gal(a1-3)]Gal
# In short: as §1
# [7] = biological target: Fuc(a1-2)[Gal(a1-4)]Gal(b1-4)GlcNAc
# In short: as §1
# [8] = biological target: Fuc(a1-2)[GalNAc(a1-3)]Gal(b1-3)GlcNAc(b1-2)Man(a1-3)[Fuc(a1-2)[GalNAc(a1-3)]Gal(b1-3)GlcNAc(b1-2)Man(a1-6)]Man(b1-4)GlcNAc(b1-4)GlcNAc
# In short: as §1
# [9] = biological target: Fuc(a1-2)[GalNAc(a1-3)]Gal(b1-4)GlcNAc(b1-3)Gal(b1-4)GlcNAc
# In short: as §1
# [10] = biological target: Fuc(a1-2)[GalNAc(a1-3)]Gal(b1-4)GlcNAc(b1-3)GalNAc
# In short: as §1
# [11] = biological target: Fuc(a1-3)GlcNAc
# In short: as §1
# [12] = biological target: Fuc(a1-3)[Gal(b1-4)]GlcNAc(b1-2)Man(a1-3)[Fuc(a1-3)[Gal(b1-4)]GlcNAc(b1-2)Man(a1-6)]Man(b1-4)GlcNAc(b1-4)GlcNAc
# In short: as §1
# [13] = biological target: Fuc(a1-3)[GalNAc(b1-4)]GlcNAc
# In short: as §1
# [14] = biological target: Fuc(b1-3)GlcNAc
# In short: as §1
# [15] = biological target: Gal(a1-4)Gal(b1-4)GlcNAc(b1-2)Man(a1-3)[Gal(a1-4)Gal(b1-4)GlcNAc(b1-2)Man(a1-6)]Man(b1-4)GlcNAc(b1-4)GlcNAc
# In short: as §1
# [16] = biological target: Gal(a1-6)Glc
# In short: as §1
# [17] = biological target: Gal(b1-2)Gal
# In short: as §1
# [18] = biological target: Gal(b1-3)GlcNAc(b1-2)Man(a1-3)[Gal(b1-3)GlcNAc(b1-2)Man(a1-6)]Man(b1-4)GlcNAc(b1-4)[Fuc(a1-6)]GlcNAc
# In short: as §1
# [19] = biological target: Gal(b1-3)GlcNAc(b1-2)[Gal(b1-3)GlcNAc(b1-6)]Man(a1-6)[Gal(b1-3)GlcNAc(b1-2)Man(a1-3)]Man(b1-4)GlcNAc(b1-4)GlcNAc
# In short: as §1
# [20] = biological target: Gal(b1-3)[Fuc(a1-4)]GlcNAc(b1-3)Gal(b1-4)[Fuc(a1-3)]GlcNAc
# In short: as §1
# [21] = biological target: Gal(b1-3)[Fuc(a1-4)]GlcNAc(b1-6)GalNAc
# In short: as §1
# [22] = biological target: Gal(b1-3)[GlcNAc(b1-6)]GalNAc
# In short: as §1
# [23] = biological target: Gal(b1-4)Glc
# In short: as §1
# [24] = biological target: Gal(b1-4)GlcNAc(b1-2)Man(a1-3)[Gal(b1-4)GlcNAc(b1-2)Man(a1-6)][GlcNAc(b1-4)]Man(b1-4)GlcNAc(b1-4)[Fuc(a1-6)]GlcNAc
# In short: as §1
# [25] = biological target: Gal(b1-4)GlcNAc(b1-2)[Gal(b1-4)GlcNAc(b1-4)]Man(a1-3)[GlcNAc(b1-4)][Gal(b1-4)GlcNAc(b1-2)[Gal(b1-4)GlcNAc(b1-6)]Man(a1-6)]Man(b1-4)GlcNAc(b1-4)GlcNAc
# In short: as §1
# [26] = biological target: Gal(b1-4)GlcNAc(b1-2)[Gal(b1-4)GlcNAc(b1-6)]Man(a1-6)[GlcNAc(b1-4)][Gal(b1-4)GlcNAc(b1-2)Man(a1-3)]Man(b1-4)GlcNAc(b1-4)GlcNAc
# In short: as §1
# [27] = biological target: Gal(b1-4)GlcNAc(b1-3)Gal(b1-4)GlcNAc(b1-2)Man(a1-3)[Gal(b1-4)GlcNAc(b1-3)Gal(b1-4)GlcNAc(b1-2)Man(a1-6)]Man(b1-4)GlcNAc(b1-4)GlcNAc
# In short: as §1
# [28] = biological target: Gal(b1-4)GlcNAc(b1-3)Gal(b1-4)GlcNAc(b1-2)[Gal(b1-4)GlcNAc(b1-3)Gal(b1-4)GlcNAc(b1-6)]Man(a1-6)[Gal(b1-4)GlcNAc(b1-3)Gal(b1-4)GlcNAc(b1-2)Man(a1-3)]Man(b1-4)GlcNAc(b1-4)[Fuc(a1-6)]GlcNAc
# In short: as §1
# [29] = biological target: Gal(b1-4)GlcNAc(b1-3)Gal(b1-4)GlcNAc(b1-3)Gal(b1-4)GlcNAc
# In short: as §1
# [30] = biological target: Gal(b1-4)GlcNAc(b1-3)Gal(b1-4)GlcNAc(b1-3)Gal(b1-4)GlcNAc(b1-2)[Gal(b1-4)GlcNAc(b1-3)Gal(b1-4)GlcNAc(b1-3)Gal(b1-4)GlcNAc(b1-6)]Man(a1-6)[Gal(b1-4)GlcNAc(b1-3)Gal(b1-4)GlcNAc(b1-3)Gal(b1-4)GlcNAc(b1-2)Man(a1-3)]Man(b1-4)GlcNAc(b1-4)[Fuc(a1-6)]GlcNAc
# In short: as §1
binder,measurement,setting,value
B1,glycan array binding signal (z-score),[1],1.88
same,glycan array binding signal (z-score),[2],0.523
same,glycan array binding signal (z-score),[3],-0.74
same,glycan array binding signal (z-score),[4],2.58
same,glycan array binding signal (z-score),[5],0.085
same,glycan array binding signal (z-score),[6],-0.314
same,glycan array binding signal (z-score),[7],0.495
same,glycan array binding signal (z-score),[8],-0.761
same,glycan array binding signal (z-score),[9],-0.638
same,glycan array binding signal (z-score),[10],0.378
same,glycan array binding signal (z-score),[11],0.18
same,glycan array binding signal (z-score),[12],-0.096
same,glycan array binding signal (z-score),[13],0.979
same,glycan array binding signal (z-score),[14],1.31
same,glycan array binding signal (z-score),[15],-0.434
same,glycan array binding signal (z-score),[16],0.015
same,glycan array binding signal (z-score),[17],2.94
same,glycan array binding signal (z-score),[18],-0.421
same,glycan array binding signal (z-score),[19],9.03
same,glycan array binding signal (z-score),[20],-0.797
same,glycan array binding signal (z-score),[21],-0.757
same,glycan array binding signal (z-score),[22],0.41
same,glycan array binding signal (z-score),[23],0.581
same,glycan array binding signal (z-score),[24],-0.984
same,glycan array binding signal (z-score),[25],-0.776
same,glycan array binding signal (z-score),[26],-0.887
same,glycan array binding signal (z-score),[27],0.169
same,glycan array binding signal (z-score),[28],-0.263
same,glycan array binding signal (z-score),[29],-0.913
same,glycan array binding signal (z-score),[30],-0.442
